# Sampled rows, rich in hits. Any-hit rate of the full collection: about 2.3%.
# CHRM1 antagonist – human M1 muscarinic receptor antagonists, primary screen, CHO-K1 cells, Fluo-8 calcium fluorescence, 1536-well | CHO-K1 hM1, ACh EC80 antagonist | Muscarinic acetylcholine receptor M1 (Homo sapiens), P11229 | 360,000 tested, 1.3% active | inhibition, % at 3 µM;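 active = percent inhibition above its own plate's cutoff, namely the mean of that plate's compound wells plus 3 SD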;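 note: peak over basal fluorescence ratio during 140 s after agonist addition; 0% = ACh EC80 plus DMSO and 100% = DMSO alone without agonist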
# Target sequence (P11229 whole entry, looked up): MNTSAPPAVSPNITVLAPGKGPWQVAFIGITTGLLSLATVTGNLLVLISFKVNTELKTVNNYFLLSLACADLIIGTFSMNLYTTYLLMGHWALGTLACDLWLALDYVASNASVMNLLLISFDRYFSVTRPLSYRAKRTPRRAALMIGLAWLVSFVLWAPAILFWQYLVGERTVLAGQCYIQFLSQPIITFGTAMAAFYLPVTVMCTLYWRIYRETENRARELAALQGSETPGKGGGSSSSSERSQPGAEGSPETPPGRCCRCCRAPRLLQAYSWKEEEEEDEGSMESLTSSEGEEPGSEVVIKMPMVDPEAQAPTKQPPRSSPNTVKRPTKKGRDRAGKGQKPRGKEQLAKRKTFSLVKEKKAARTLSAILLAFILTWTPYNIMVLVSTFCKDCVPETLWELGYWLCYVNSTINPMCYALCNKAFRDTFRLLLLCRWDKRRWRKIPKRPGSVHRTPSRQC
# CHRM1 agonist – human M1 muscarinic receptor agonists, primary screen, Fluo-8 calcium fluorescence, CHO-K1 cells, HTS | Muscarinic acetylcholine receptor M1 (Homo sapiens), P11229 | CHO-K1 hM1, agonist mode; 0% DMSO, 100% acetylcholine EC100 | activation, % at 3 µM | 360,000 tested, 0.33% active;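 active = activation above the run's mean compound activation plus 3 SD, cut at about 16% in these data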;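 note: peak over basal fluorescence ratio within a 140 s kinetic read after compound addition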
# CHO-K1 Ca ag – counter-screen for M1 agonists: effect in parental CHO-K1 cells | Fluo-8 calcium fluorescence; scaled to maximal ATP response, vehicle zero | activation, % at 3 µM | 360,000 tested, 0.48% active | AID 602248, 2012; in the data active = activation above about 15%;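 note: untransfected CHO-K1 host cells lacking M1 receptor as counterscreen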
# CHO-K1 Ca antag – nonselective inhibitor or artifact in parental CHO-K1 cells; 360,000 tested, 0.6% active; ATP-induced calcium, Fluo-8 fluorescence; inhibition, % at 3 µM;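 active = inhibition above a per-plate cutoff, the plate's mean sample inhibition plus 3 SD, cut at about 24% in these data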;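 note: 0% = DMSO plus EC80 ATP and 100% = DMSO alone without ATP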
# M1 PAM parental – nonselective calcium activators in parental CHO-K1 cells, primary screen, counter-screen for M1 PAM project, cell-based, Fluo-8 calcium fluorescence, full deck, 1536-well. ATP EC20; 0% at ATP EC20, 100% at ATP max. activation, % at 3 µM. 360,000 tested, 0.02% active. AID 602247, 2012;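 active = activation above the run cutoff, the mean activation of all test compounds plus 3 SD, cut at about 40% in these data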;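 note: peak over basal fluorescence ratio in a 140 s read after ATP addition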
# M1 PAM – human M1 muscarinic receptor positive allosteric modulators, primary screen, CHO-K1 cells, Fluo-8 calcium fluorescence, 1536-well; Muscarinic acetylcholine receptor M1 (Homo sapiens), P11229; CHO-K1 hM1, ACh EC20; 0% = ACh EC20, 100% = maximal ACh; activation, % at 3 µM; 360,000 tested, 0.088% active; AID 588819, 2011; in the data active = activation above about 19%, passing the limit was not always enough
# * marks the source's active call; other numbers are inactive results.
SMILES,CHRM1 antagonist,CHRM1 agonist,CHO-K1 Ca ag,CHO-K1 Ca antag,M1 PAM parental,M1 PAM
COc1cccc(N2CCN(c3ccc4nnc(CCC(=O)Nc5ncccc5C)n4n3)CC2)c1,38*,-4,2,0,8,-15
CC(NC(=O)c1ccco1)C(c1cccs1)N1CCN(c2ccc(F)cc2)CC1 (stereo not given),51*,-9,3,-5,14,-18
Cc1cc(C(=O)NC2CCCc3c2cnn3-c2ccc(C)c(C)c2)n(C)n1 (stereo not given),44*,2,13,25*,-26,-11
O=C1CN(C(=O)COC(=O)c2oc3ccccc3c2COc2ccccc2)c2ccccc2N1,-2,-4,0,4,-5,2
CC(C)N(CCNC(=O)C1CCCN(c2ncnc3c2nc2n3CCCCC2)C1)Cc1ccccc1 (stereo not given),38*,-6,0,1,3,-19
C[N+]1(C)CCCC(OC(=O)C(O)(c2ccccc2)c2ccccc2)C1 (stereo not given),99*,-9,0,9,-2,-26
CCCC1NC(C(=O)O)Cc2c1[nH]c1ccccc21 (stereo not given),-5,-7,1,0,9,3
CC(C)Cc1ccc(C(C)C(=O)Nc2cccnc2)cc1 (stereo not given),32*,13,16*,5,7,-15
Nc1c(Cl)cc(C2=NCCn3c2c2ccc(C(F)(F)F)cc2[n+]3[O-])cc1Cl,-4,3,0,-2,0,4
Cc1cc(=O)[nH]c(SCc2cccc(Br)c2)n1,-43,0,1,-5,3,3
Cc1ccc(NC(=O)CCNC(=O)c2ccc(Br)cc2)nc1,-20,2,-1,-2,-3,19
O=C(O)c1ccccc1-c1nnc2c(Cl)cc(C(F)(F)F)cn12,95*,0,0,12,-2,5
Cc1ccc(C)c(OCc2cc(C(=O)NC3CCN(Cc4ccccc4)CC3)no2)c1,32*,3,15,4,-7,-15
CC(C)c1nnc(NC(=O)CCC(=O)N2CCN(C3CCCCC3)CC2)s1,9,22*,1,-11,2,-12
CN1C[C@@H]2C(c3ccccc3)C3(c4ccccc4)CC2(C3)[C@H]1c1ccccc1 (stereo not given in full),78*,-14,0,-10,19,-36
Cc1cc(C)c(C#N)c(SCC(O)COc2ccc(Br)cc2)n1 (stereo not given),61*,-10,4,-3,-5,-33
CCn1c(C)cc2c(c1=O)C(c1ccc3c(c1)OCO3)C(C#N)=C(N)O2 (stereo not given),66*,-15,0,-2,0,-34
C#CCOCCOCCOCCNc1nc(N2CCN(C(=O)CCCCCCCCCCNC(=O)[C@H](CCCCN)n3cc(CCCC(=O)O)nn3)CC2)nc(N2CCN(C(=O)CCCCCCCCCCNC(=O)[C@@H]([C@H](C)O)n3cc(C)nn3)CC2)n1,-17,6,1,-17,8,13
COc1ccc(C(=O)Nc2cccc(C)n2)cc1S(=O)(=O)N1CCCc2ccccc21,15,-3,3,19,-17,-10
Cc1ccc(CCNC(=O)C2CCCN(c3ncnc4c3nc3n4CCCCC3)C2)cc1 (stereo not given),-13,-4,1,-10,14,6
Oc1cc(CNC2CCCCC2)c(O)cc1CNC1CCCCC1,-10,-2,2,-6,18,5
Cc1csc(N(C)C(=O)CSc2nnc(COc3cccc4ccccc34)o2)n1,16,-3,-1,6,61*,-9
CC(NC(=O)COC(=O)c1cc(Cl)nc(Cl)c1)c1ccccc1 (stereo not given),-9,5,23*,-9,13,11
O=C1C(=O)N(CCCN2CCOCC2)C(c2ccc(Cl)cc2)/C1=C(/O)c1ccc(F)cc1 (stereo not given),-17,-2,0,8,-9,11
CC(CNCc1ccc2c(c1)OCO2)NCc1ccc2c(c1)OCO2 (stereo not given),-4,-9,2,-24,43*,-7
SMILES,CHRM1 antagonist,CHRM1 agonist,CHO-K1 Ca ag,CHO-K1 Ca antag,M1 PAM parental,M1 PAM
COc1cc(OC)cc(C(=O)NC(=S)NNC(=O)[C@H]2C[C@@H]2c2ccccc2)c1,-10,43*,14,-5,18,2
CC(c1ccccc1)C1OCC(C[N+]2(C)CCCCC2)O1 (stereo not given),99*,-6,0,-13,17,-23
O=C(c1ccc(Cl)c(S(=O)(=O)N2CCCC2)c1)N1CCCC(C(F)(F)F)C1 (stereo not given),-10,-1,2,-7,17,11
O=C(COC(=O)c1ccccc1)c1ccc(S(=O)(=O)N2CCCCC2)cc1,15,-2,4,-2,-3,-6
Cc1ccc(NC(=S)NC2CCSc3ccccc32)cc1C (stereo not given),79*,-5,1,14,-9,-22
CCN(CC)c1ccc(C=C2C(=O)OC3(CCCCC3)OC2=O)cc1,-3,-2,1,-3,13,6
C[C@H](NC(=O)c1ncn2c1C(=O)NC[C@@H]2C)c1ccccc1,-6,-2,6,9,12,0
FC(F)(F)Oc1ccccc1C(c1nnnn1C1CCCC1)N1CCN(C/C=C/c2ccccc2)CC1 (stereo not given),56*,-4,1,-9,17,-25
COc1ccc(CCNC(=O)CCCn2c(=S)[nH]c3cc4c(cc3c2=O)OCO4)cc1OC,-6,-2,0,13,-11,4
COc1cc(CN2C[C@@H](CO)O[C@@H](n3cnc4c(Nc5ccccc5)ncnc43)C2)cc(OC)c1OC,33,0,5,33*,-15,-20
O=c1[nH]c2cc3c(cc2cc1CN(CCc1ccccc1)C(=S)NCCCN1CCOCC1)OCCO3,-11,-6,-2,60*,-12,1
COc1cccc(CN2CCCC(C(=O)c3ccc4c(c3)OCO4)C2)c1O (stereo not given),41*,-7,1,-16,15,-24
O=C(CC(=O)N/N=C/c1ccccc1)NCc1ccccc1,14,-5,17*,16,3,-6
O=C(NC(Nc1nc2ccc([N+](=O)[O-])cc2s1)(C(F)(F)F)C(F)(F)F)c1ccccc1Cl,19,4,13,28*,4,-11
COc1ccc(S(=O)(=O)N2CCC(C(=O)NCCc3c[nH]c4ccccc34)CC2)cc1,-11,-3,2,9,-4,8
Cc1ccc(C(c2sc3nc(C)nn3c2O)N2CCN(CCO)CC2)cc1 (stereo not given),-8,-4,1,-2,12,6
CC1=C/C(=C\C=C(C#N)C#N)N(C)c2ccccc21,11,22*,27*,4,2,-6
